# Screens: PubChem BioAssay, National Center for Advancing Translational Sciences (NCATS)
# Sfp inh – blocks B. subtilis Sfp PPTase activity. AID 1490. Potency, µM, actives largely listed as inhibitors. Biochemical Sfp PPTase activity, qHTS. 310,000 tested, 3.5% active;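 further: the enzyme is Sfp with the accession as filed and its product quenches rhodamine fluorescence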
#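 With Hepes-Na pH 7.6 buffer containing 10 mM MgCl2, Sfp (15 nM) modified BHQ-2-YbbR (12.5 uM) using rhodamine-CoA (5 uM). Two reads 30 minutes apart at 525/598 nm yielded each well's rate.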
# Tau fibril ThT – blocks human tau fibril formation measured by thioflavin T. recombinant tau K18 P301L, heparin-induced fibrillization, ThT fluorescence. Potency, µM (top dose mostly 57.4 µM), usual class: inhibitors. 270,000 tested, 2.1% active. AID 1460; further: nearly all actives have a fitted effect of over 55% in size
# Target sequence (P10636 561-689 P618L limits assumed): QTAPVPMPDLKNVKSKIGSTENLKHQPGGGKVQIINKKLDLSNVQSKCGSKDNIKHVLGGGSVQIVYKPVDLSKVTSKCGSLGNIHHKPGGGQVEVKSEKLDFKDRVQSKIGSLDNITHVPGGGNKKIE
#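 Recombinant human tau K18 fragment […] carrying P301L, 15 uM unlabeled plus 0.24 uM Alexa 594-labeled, was fibrillized with 20 uM heparin in 100 mM sodium acetate pH 7 for 6 hr at 37 C; 30 uM ThT fluorescence read after 1 hr.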
# Tau fluor counter – counter-screen for tau fibril formation inhibitors | tau K18 P301L Alexa594 fluorescence, heparin fibrillization | Potency, µM (series often up to 57.7 µM) | 280,000 tested, 0.93% active | AID 1463; further: nearly all actives have a fitted effect of over 55% in size
#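 Human tau K18 P301L (15 uM unlabeled, 0.24 uM Alexa 594-labeled) in 100 mM sodium acetate pH 7 with 20 uM heparin, 6 hr at 37 C. ThT 30 uM added, 1 hr ambient; Alexa 594 FP and total fluorescence read at 555/632 nm.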
# JMJD2E inh – inhibitors of human JMJD2E histone demethylase; B2RXH2; JMJD2E catalytic domain, FDH-coupled NADH fluorescence (FDH is formaldehyde dehydrogenase); Potency, µM (series often up to 57.1 µM), actives largely listed as inhibitors; 230,000 tested, 1.6% active; AID 2147; active means well fitted inhibition curve with a large enough effect, not every such curve was filed as active; inconclusive means small, poorly fitted or top-dose-only effect, or another doubt; inactive means no such curve, though single readings can be large or run the other way; further: nearly all actives have a fitted effect of over 50% in size
# Target sequence (B2RXH2 1-337 limits assumed): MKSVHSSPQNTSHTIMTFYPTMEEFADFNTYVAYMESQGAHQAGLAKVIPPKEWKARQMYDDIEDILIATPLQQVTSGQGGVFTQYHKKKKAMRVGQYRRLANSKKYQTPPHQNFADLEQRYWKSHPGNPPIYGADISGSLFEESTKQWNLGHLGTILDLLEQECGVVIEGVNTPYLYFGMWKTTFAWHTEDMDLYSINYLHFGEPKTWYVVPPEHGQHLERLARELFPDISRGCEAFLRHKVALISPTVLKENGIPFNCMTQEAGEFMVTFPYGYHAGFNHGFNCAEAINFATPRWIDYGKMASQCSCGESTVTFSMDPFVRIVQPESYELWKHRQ
# Coupling enz – inhibits coupling enzyme system, counter-screen for aldolase hits; activity change, negative = inhibition, % at 58.2 µM, hits read low; 290,000 tested, 0.67% active; AID 2472; coupling enzyme system counterscreen, AmpLite Red fluorescence; in the data active means activity change below about -30%
#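 Final compound at 57.5 uM, incubated 10 min at RT with coupling enzyme reagent (glyceraldehyde-3-phosphate), then 20 min with substrate and AmpLite Red detection. Fluorescence read at 525/598 nm; tests interference with the coupling assay, not aldolase inhibition.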
# Tau fibril FP – blocks human tau fibril formation measured by polarization. P10636. Potency, µM (top dose mostly 57.7 µM), most hits filed as inhibitors. K18 P301L tau heparin fibrillization, Alexa594 FP, 6 h. 280,000 tested, 0.39% active; further: nearly all actives have a fitted effect of over 55% in size
#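 K18 P301L tau (15 uM unlabeled/0.24 uM Alexa 594-labeled, final) + compound + heparin 20 uM final; 100 mM NaOAc pH 7; 6 hr 37 C; ThT 30 uM final added, 1 hr RT; FP ex 555/em 632 nm.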
# A number is an active result; i = inactive; ? = inconclusive; nt = no result given; ! = a repeat was not active; [ ] = another dose, or the depositor's remark. An excerpt weighted towards active compounds, which were near 5.3% of everything screened. Unless noted, the call rests on the fitted dose curve; in most records, active means well fitted curve in the direction sought with a large enough effect; inconclusive means small, poorly fitted or top-dose-only effect, or another doubt; inactive means no such curve, though single readings can be large; an effect the other way counts as inactive or inconclusive.
SMILES,Sfp inh,Tau fibril ThT,Tau fluor counter,JMJD2E inh,Coupling enz,Tau fibril FP
Cc1ccc(-c2n[nH]c(=S)n2/N=C\c2ccco2)cc1,?,i,i,i,i,i
CCOC(=O)c1sc(N)c(C(=O)OC)c1C,i,i,i,?,i,i
C#CC[N+](C)(C)CCCCCCCCCC,i,i,i,i,i,i
S=c1[nH]nc(-c2ccc3ncccc3c2)n1-c1ccc2c(c1)OCCO2,79µM,i,i,i,i,i
Nc1n[nH]c(N)c1N=Nc1ccc2c(c1)OCO2,i,14µM,i,i,i,i
CN(C)/C=N/c1c(C#N)cnn1-c1ccc(F)c(Cl)c1,i,nt,nt,nt,i,nt
N#CCC(=O)N/N=C/c1c(-c2ccccc2)n(-c2ccccc2)c2ccccc12,56.2µM,nt,nt,nt,i,nt
CCOC(=O)c1c(S(=O)(=O)N2CCCC(C(=O)Nc3ccc(OCC)cc3)C2)c(C)n(C)c1C (stereo not given),nt,i,i,nt,nt,i
NC(=S)N(c1ccccc1)c1ccccc1,44.7µM,i,i,i,i,i[2.34 µM]
O=C(O)c1ccc2c(c1)C(=O)N([C@H](Cc1c3ccccc3cc3ccccc13)C(=O)O)C2=O,i,nt,nt,nt,i,nt
Nc1ccc(N2CCOCC2)c(S(=O)(=O)Nc2cc(Cl)ccc2Cl)c1,i,?,?,i,i,i
Cc1c(N=Nc2ccc(O)cc2)c(=O)n(-c2ccccc2)n1C,i,i,i,i,i,i
O=C(Nc1nccs1)c1cn(-c2ccccc2)nc1-c1ccncc1,i,i,i,?,i,i
CCOc1cc(-c2cc(-c3ccc(C)o3)nc(N)c2C#N)ccc1O,i,i,i,?,i,i
Oc1ccc(/C=N/NC(=S)NCCN2CCOCC2)c(O)c1,i,i,i,35µM,i,i
O=C(O)c1ccc(CNC(=O)C2CCCN2C(=O)OCc2ccccc2)cc1 (stereo not given),i,nt,nt,nt,i,nt
COCCn1c(=O)c(-c2cccs2)nc2cnc(N(C)C)nc21,i,nt,nt,nt,i,nt
OC[C@@H]1[C@@H](c2ccccc2)C(c2ccccc2)=NN1c1ccccc1,i,?,13µM[quencher],nt,i,?
COc1ccc(N2CSC3=C(C#N)C(c4ccc(OC)c(OC)c4)CC(=O)N3C2)c(OC)c1 (stereo not given),3.2µM,7.9µM,?,i,-43,16µM
Nc1nc(Nc2cccc(Cl)c2)sc1C(=O)c1ccc(F)cc1,nt,?,8.91µM[quencher],nt,nt,?
COc1ccc2nc(N3C(=O)/C(=C/c4ccccc4)NC3=S)sc2c1,i,4µM,?,i,i,i
CCN(CC)c1ccc(/C=c2\sc3nnc(-c4ccccc4Cl)n3c2=O)cc1,i,7.08µM,i,i,i,i
Cn1c(SCC(=O)Nc2nc3ccccc3s2)ncc(C(=O)Nc2ccc(Cl)cc2)c1=O,nt,?,i,nt,nt,i
Cn1c(=O)[nH]c(=O)c2[nH]c(N(Cc3ccccc3)Cc3ccccc3)nc21,89µM,?,i,i,i,i
OC[C@@H]1[C@@H](c2ccccc2)C(c2cccc(Cl)c2)=NN1c1ccccc1,i,?,18µM[quencher],nt,i,?
SMILES,Sfp inh,Tau fibril ThT,Tau fluor counter,JMJD2E inh,Coupling enz,Tau fibril FP
COc1ccc(Nc2nc(N3CCCCC3)c3ccccc3n2)cc1,50.1µM,?,?,i,i,i
Cn1cccc1/C=C1\SC(=S)N(NC(=O)c2ccccc2Cl)C1=O,i,11.2µM,i,i,i,i
COc1cc(/C=C/C(=O)Nc2nnc(C(C)(C)C)s2)cc(OC)c1OC,50µM,i,i,i,i,i
CCOC(=O)c1cnc2c(cnn2CC)c1NN=C(C)C,45µM!,?,i,?,i,i
CC(C)c1ccc(NC(=O)CSc2nc3ccccc3nc2Cc2ccccc2)cc1,nt,i,i,nt,nt,i
Cc1cc(/C=C(/C#N)c2nc3ccccc3[nH]2)c(C)n1-c1cc(C(=O)O)cc(C(=O)O)c1,i,?,i,22µM,i,i
CN1/C(=C/C(=O)C2CC2)C(C)(C)c2ccccc21,i,i,i,?,i,i
